# According to the supplement of paper PMC4466140:
# Key:
# Test in all cases: SPOT peptide array binding signal intensity (averaged, normalized) (arbitrary units (background-subtracted, floor 0; scale differs between SH3 domains)); higher = stronger binding of the SH3 domain to the peptide
# [1] = molecular target: CaNbp2
# In short: (§1)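 The binding signal is the normalized, background-subtracted spot intensity averaged over replicates; its arbitrary units differ between domains. It was obtained by incubating 10 μg/ml GST-fused SH3 domains from four yeast species overnight at 4°C in TBS-based blocking buffer on cellulose membranes with synthetic 15-mer peptides, cysteines replaced by serines, then detecting with anti-GST antibody, HRP anti-mouse secondary and luminol.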
# [2] = molecular target: CaRvs167
# In short: as §1
# [3] = molecular target: CaRvs167-3
# In short: as §1
# [4] = molecular target: CaSho1
# In short: as §1
# [5] = molecular target: CaSla1-D1-D2
# In short: as §1
# [6] = molecular target: CaSla1-D3
# In short: as §1
# [7] = molecular target: ScAbp1
# In short: as §1
# [8] = molecular target: ScBbc1
# In short: as §1
# [9] = molecular target: ScBem1-D1
# In short: as §1
# [10] = molecular target: ScBzz1-D1
# In short: as §1
# [11] = molecular target: ScBzz1-D2
# In short: as §1
# [12] = molecular target: ScCyk3
# In short: as §1
# [13] = molecular target: ScFus1
# In short: as §1
# [14] = molecular target: ScHof1
# In short: as §1
# [15] = molecular target: ScHse1
# In short: as §1
# [16] = molecular target: ScLsb1
# In short: as §1
# [17] = molecular target: ScLsb2
# In short: as §1
# [18] = molecular target: ScLsb3
# In short: as §1
# [19] = molecular target: ScLsb4
# In short: as §1
# [20] = molecular target: ScMyo3
# In short: as §1
# [21] = molecular target: ScMyo5
# In short: as §1
# [22] = molecular target: ScNbp2
# In short: as §1
# [23] = molecular target: ScPex13
# In short: as §1
# [24] = molecular target: ScRvs167
# In short: as §1
# [25] = molecular target: ScSho1
# In short: as §1
# [26] = molecular target: ScSla1-D1-D2
# In short: as §1
# [27] = molecular target: ScSla1-D3
# In short: as §1
# [28] = molecular target: SpAbp1-D1
# In short: as §1
# [29] = molecular target: SpBbc1
# In short: as §1
# [30] = molecular target: SpBzz1-D1
# In short: as §1
# [31] = molecular target: SpBzz1-D2
# In short: as §1
# [32] = molecular target: SpCyk3
# In short: as §1
# [33] = molecular target: SpHof1
# In short: as §1
# [34] = molecular target: SpHof1-2
# In short: as §1
# [35] = molecular target: SpHof1-3
# In short: as §1
# [36] = molecular target: SpHse1
# In short: as §1
# [37] = molecular target: SpLsb1
# In short: as §1
# [38] = molecular target: SpLsb4
# In short: as §1
# [39] = molecular target: SpMyo1
# In short: as §1
# [40] = molecular target: SpNbp2
# In short: as §1
# [41] = molecular target: SpPex13
# In short: as §1
# [42] = molecular target: SpRvs167
# In short: as §1
# [43] = molecular target: SpSla1-D1-D2
# In short: as §1
# [44] = molecular target: SpSla1-D3
# In short: as §1
binder,measurement,setting,value
PPPPPPPPPPPLPQS,SPOT peptide array binding signal intensity,[1],34
same,SPOT peptide array binding signal intensity,[2],2.83
same,SPOT peptide array binding signal intensity,[3],≤ 0
same,SPOT peptide array binding signal intensity,[4],≤ 0
same,SPOT peptide array binding signal intensity,[5],≤ 0
same,SPOT peptide array binding signal intensity,[6],1
same,SPOT peptide array binding signal intensity,[7],≤ 0
same,SPOT peptide array binding signal intensity,[8],1.25
same,SPOT peptide array binding signal intensity,[9],≤ 0
same,SPOT peptide array binding signal intensity,[10],9
same,SPOT peptide array binding signal intensity,[11],2
same,SPOT peptide array binding signal intensity,[12],≤ 0
same,SPOT peptide array binding signal intensity,[13],1.5
same,SPOT peptide array binding signal intensity,[14],20
same,SPOT peptide array binding signal intensity,[15],≤ 0
same,SPOT peptide array binding signal intensity,[16],≤ 0
same,SPOT peptide array binding signal intensity,[17],≤ 0
same,SPOT peptide array binding signal intensity,[18],42.5
same,SPOT peptide array binding signal intensity,[19],7
same,SPOT peptide array binding signal intensity,[20],1490
same,SPOT peptide array binding signal intensity,[21],1040
same,SPOT peptide array binding signal intensity,[22],≤ 0
same,SPOT peptide array binding signal intensity,[23],51.5
same,SPOT peptide array binding signal intensity,[24],≤ 0
same,SPOT peptide array binding signal intensity,[25],≤ 0
same,SPOT peptide array binding signal intensity,[26],≤ 0
same,SPOT peptide array binding signal intensity,[27],0.75
same,SPOT peptide array binding signal intensity,[28],12.5
same,SPOT peptide array binding signal intensity,[29],0.5
same,SPOT peptide array binding signal intensity,[30],2670
same,SPOT peptide array binding signal intensity,[31],31.2
same,SPOT peptide array binding signal intensity,[32],1
same,SPOT peptide array binding signal intensity,[33],≤ 0
same,SPOT peptide array binding signal intensity,[34],≤ 0
same,SPOT peptide array binding signal intensity,[35],≤ 0
same,SPOT peptide array binding signal intensity,[36],21
same,SPOT peptide array binding signal intensity,[37],4.5
same,SPOT peptide array binding signal intensity,[38],31
same,SPOT peptide array binding signal intensity,[39],1470
same,SPOT peptide array binding signal intensity,[40],2
same,SPOT peptide array binding signal intensity,[41],≤ 0
same,SPOT peptide array binding signal intensity,[42],124
same,SPOT peptide array binding signal intensity,[43],1.5
same,SPOT peptide array binding signal intensity,[44],≤ 0
